CFTR F508del cor: F508del CFTR correction, initial screen, CFBE line, single point | actives 0.36% (n = 350,000) | CFBE cells, YFP halide quenching; stimulated with forskolin plus potentiator P3; % fluorescence drop versus neutral controls | activity (quench increase), % at 7.58 µM | AID 720511, 2013;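 active = mean added fluorescence quench of at least 8% versus neutral control, with both replicates also reaching 8%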;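 also: cells transiently co-express mutant CFTR-F508del with the halide-sensitive YFP; corrector assay measuring rescue of mutant channel to the surface after 24 h compound exposure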
697 NFkB inh: inhibitors of PMA/ionomycin-induced NF-kB reporter, 697 cells, primary screen, B-cell NF-kB inhibitor project, cell-based, luminescence, uHTS | 697 B-cell NF-kB luciferase reporter, 16 h | inhibition, % at 4 µM | actives 0.33% (n = 330,000) | AID 435022, 2010; in the data active = inhibition above about 35%
Jurkat NFkB inh: inhibitors of induced NF-kB luciferase reporter, primary screen, TCR NF-kB activation inhibitor project, cell-based, luminescence, uHTS. Jurkat, PMA/ionomycin-induced NF-kB luciferase reporter. inhibition, % at 4 µM. actives 0.53% (n = 330,000); in the data active = inhibition above about 50%
HIF act: HIF pathway transcriptional activators, primary screen, cell-based, U2OS HRE-luciferase, luminescence. U2OS HRE-luciferase reporter; normalized: DMSO 0%, desferrioxamine 100%. activation, % at 7.5 µM (by protocol). actives 0.32% (n = 300,000). AID 1910, 2009;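 active = mean activation of at least 10% of the iron chelator positive control signal, with at least half of replicates also reaching 10%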
Jurkat NFkB conf: PMA/ionomycin-induced NF-kB reporter inhibitors, Jurkat retest, confirmation, T-cell NF-kB inhibitor project, cell-based, luminescence, single concentration; Jurkat NF-kB luciferase, 16 h; shares compounds with Jurkat NFkB inh; inhibition, % at 4 µM; AID 435020, 2010; actives 27% (n = 2,700);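 active = inhibition reaching about 45% at 4 µM in either replicate, limit read from the data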;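 also: plate controls were PMA/ionomycin stimulated DMSO wells for no effect and unstimulated DMSO wells for full effect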
697 NFkB conf: PMA/ionomycin-induced NF-kB reporter inhibitors, 697 retest, confirmation, B-cell NF-kB inhibitor project, cell-based, luminescence, single concentration | shares compounds with 697 NFkB inh | 697 B-cell NF-kB luciferase, 16 h | inhibition, % at 4 µM | actives 35% (n = 2,000); in the data active = inhibition mostly above about 28%, no sharp cut-off; inactive = mostly below about 22%
* marks the source's active call; other numbers are inactive results; i = inactive; ? = inconclusive; nt = no result given. Shown are actives, neighbours in structure and some others; about 0.93% of the full set was active somewhere.

SMILES	CFTR F508del cor	697 NFkB inh	Jurkat NFkB inh	HIF act	Jurkat NFkB conf	697 NFkB conf
O=C(Nc1nc2c(s1)CCCC2)c1cccs1	nt	-252	-134	nt	nt	-264
COc1ccccc1NS(=O)(=O)c1ccc(-c2cnc(C3CC3)o2)cc1	3	-25	48	-1	nt	nt
OC(c1cc(C(F)(F)F)nc2c(C(F)(F)F)cccc12)C1CCCCN1 (stereo not drawn)	3	-10	15	nt	nt	nt
Cc1cccc(NC(=S)c2nc3ccccc3s2)c1	nt	-235	-173	1	-103	nt
O=C(Nc1ccc(-c2nc3cccnc3s2)cc1)c1ccco1	1	-194	-186	1	-64	nt
O=C(c1ccccc1)c1cnc(Nc2ccccc2Cl)s1	nt	-149	-156	5	-72	nt
Cc1ccc2c(c1)COc1c3ccc(C(=O)NCC4CC4)cc3nn1-2	4	-163	-38	4	nt	nt
Cc1ccc(C(=O)O/N=C(\N)c2ccccc2)c(Cl)c1	2	-343	-50	-4	nt	-354
ClC1=C(Cl)C(Cl)=C(Cl)C1=C/C=C/c1ccccc1	0	-275	55*	-1	-14	-26
O=C(Nc1ccn(CCCNCCN2CCOCC2)c(=O)n1)OCc1ccccc1	1	nt	nt	nt	nt	nt
CC(C)(C)C1C/C(=C/c2ccccn2)C(=O)/C(=C/c2ccccn2)C1 (stereo not drawn)	nt	105*	100*	-5	-5	-124
CC(C)(C)C(=O)/C(=C\c1ccc([N+](=O)[O-])cc1)n1cncn1	nt	44*	76*	-3	57*	50*
CC(C)Cc1cc(C(C)(C)C)ccc1OC(=S)N(C)C	1	40*	51*	0	60*	33*
CCCCc1ccc(-c2ccc(Br)cc2O)nc1	nt	-273	-213	1	-98	-169
C/C=C/c1ccc2c(c1)O[C@H](CN(C)C(=O)CN1CCOCC1)[C@H](C)CN([C@H](C)CO)S2(=O)=O	0	nt	nt	nt	nt	nt
Cc1ccnc(NC(=O)Nc2ccc(F)cc2)c1	nt	-289	-163	1	-91	-142
O=C(NC1CCCC1)N[C@@H]1CC[C@@H](CC(=O)N2CCOCC2)O[C@H]1CO	-1	nt	nt	nt	nt	nt
CN[C@H]1CCc2cc(OC)c(OC)c(OC)c2-c2ccc(OC)c(=O)cc21	-1	-330	72*	2	66*	-210
Cc1ccc2c(c1)COc1c3ccc(C(=O)O)cc3nn1-2	1	76*	93*	-2	68*	4
O=S(=O)(NCC1CCCO1)c1ccc(-c2ccc(S(=O)(=O)NCC3CCCO3)cc2)cc1 (stereo not drawn)	1	48*	70*	1	69*	83*
CO[C@H]1CN(C)C(=O)c2cc(NS(=O)(=O)CC(F)(F)F)ccc2OC[C@H](C)N(Cc2cccnc2)C[C@H]1C	-4	nt	nt	nt	nt	nt
COc1cccc2oc3cc(C#CC4(O)CCCCC4)ccc3c(=O)c12	3	-352	-213	1	-99	-443
Cn1nc(-c2ccccc2)c(C(=O)NC(C(=O)O)c2ccccc2)c1Cl (stereo not drawn)	-1	16	8	0	nt	nt
Nc1nc2c(-c3ccc(Br)cc3)nnn2c2ccccc12	1	-258	-152	6	-126	-249
CC(C)Oc1ccc(C(=O)Nc2nc3ccccc3[nH]2)cc1	2	-158	-34	-3	nt	nt
SMILES	CFTR F508del cor	697 NFkB inh	Jurkat NFkB inh	HIF act	Jurkat NFkB conf	697 NFkB conf
O=C(c1cc(COc2cccc3cnccc23)on1)N1CCCC(CCCO)C1 (stereo not drawn)	-2	56*	55*	1	77*	101*
C[C@@H]1CN([C@@H](C)CO)S(=O)(=O)c2ccc(C#Cc3ccc(F)cc3)cc2O[C@H]1CN(C)C(=O)CN(C)C	-8	nt	nt	nt	nt	nt
Brc1ccc(-c2cn3ccccc3n2)cc1	-2	-264	-181	0	-117	-265
CCOCCOC(=O)C1=C(C)NC2=C(C(=O)CC(c3cccs3)C2)C1c1ccsc1 (stereo not drawn)	nt	6	12	0	nt	nt
CS(=O)(=O)Nc1ccc2c(c1)[C@H]1C[C@H](CC(=O)NCC(F)(F)F)O[C@H](CO)[C@H]1O2	0	nt	nt	nt	nt	nt
Cc1ccc2nc(NC(=O)c3ccc4ncsc4c3)sc2c1	6	-164	-113	4	nt	nt
NNc1nc(-c2ccccc2)nc2sc3c(c12)CCCC3	nt	-360	-222	2	-44	-321
CN(C)Cc1cn(CC[C@@H]2CC[C@H](N)[C@H](CO)O2)nn1	0	nt	nt	nt	nt	nt
Cc1cc(C(=O)NC2CCCc3c2cnn3-c2cccc(C)c2C)no1 (stereo not drawn)	4	i	-53	1	nt	i
O=C(CC(Nc1ccccc1Cl)C(=O)O)c1ccccc1 (stereo not drawn)	-1	-269	-256	0	17	-52
Cn1nc(C(C)(C)C)cc1C(=O)NCc1ccc(N2CCCC2=O)cc1	nt	42*	66*	0	66*	57*
CCCN(CCC)c1ncnc2c1cnn2-c1ccc(OC)cc1	nt	-349	-161	1	-103	-363
O=C(c1cc2cc3ccc(Cl)cc3nc2o1)N1CCCCCC1	nt	-181	-159	5	-90	nt
COc1cccc(-c2nc(-c3cccs3)no2)c1	3	-289	-163	0	-131	-311
C/C(=N\NC(=O)c1ccc(F)cc1)c1ccccn1	-9	-371	100*	-16	-21	0
O=C(COC(=O)c1ccc[nH]c1=O)Nc1ccc(N2CCCCC2)cc1	1	79*	51*	nt	70*	80*
CC(C)(C)C(=O)Nc1ccc(N=Nc2ccccc2)cc1	-2	-261	-219	-5	16	-204
O=c1c2ccccc2oc2cc(NCCCn3ccnc3)ccc12	1	-218	-178	4	-84	nt
CC(C)NC(=O)Nc1ccc2c(c1)C(=O)N([C@@H](C)CO)C[C@@H](C)[C@@H](CN(C)Cc1ccncc1)OCCCC[C@H](C)O2	-2	nt	nt	nt	nt	nt
Cc1ccc(C2=NN(S(C)(=O)=O)C(c3ccc4c(c3)OCO4)C2)cc1 (stereo not drawn)	-2	-259	-175	2	-111	-276
CC(C)NC(=O)Cn1c(SCC(=O)N2CCCc3ccccc32)nc2ccccc21	nt	21	6	-1	nt	nt
COc1ccc(C)c2sc(=NC(=O)c3ccc(C(C)=O)cc3)n(C)c12	3	-359	-251	4	-136	-155
CC(=O)/C(C#N)=C1\NC(=O)C(Cc2ccc(C)c(Cl)c2)S1 (stereo not drawn)	?	i	3	0	nt	-492
O=C(/C=C/Nc1ccc(F)c(F)c1)c1cccs1	1	-240	-182	4	6	nt

From PubChem BioAssay
